Test results published in PubChem BioAssay AID1117361 (Southern Research Institute, 2015).
In all, about 3,600 compounds went through this assay and about 900 (25%) were called active. The rule behind the calls is not given here. The list is a sample of the results. Measured potencies and affinities stand elsewhere.

target: Protein Tat (Human immunodeficiency virus type 1 group M subtype B (isolate HXB2)) (UniProt P04608); test: inhibitors of Tat binding to TAR RNA, dose response, counter-screen for Vif-APOBEC3G degradation inhibitor project, biochemical, fluorescence polarization, FAM-labeled TAR RNA (AID 1117361); conditions: outcome: dose series up to 100 µM unless noted; series mostly up to 100 µM; inhibition: at the top concentration

SMILES | outcome | inhibition
Cc1ccc(-c2nc(-c3ccccc3)no2)cc1 | inactive | –
Cc1cccc(C)c1NC(=O)Cn1c(=O)n(CCCC(=O)NCc2ccco2)c(=O)c2sccc21 | – | 1.36% (inactive)
NS(=O)(=O)c1ccc(N=Nc2ccc(=O)[nH]c2O)cc1 | – | 5.01% (inactive)
COc1cc(NC(=O)CSCC(=O)N(C)C2CCCCC2)cc(OC)c1 | – | 1.65% (inactive)
Cc1ccccc1OCC(=O)OCC(=O)c1ccc(OC(=O)c2ccccc2)cc1 | – | 3.67% (inactive)
c1coc(CNc2nc(-c3cccs3)cs2)c1 | – | 20.6% (inactive)
Cc1ccc(Nc2nc(C(=O)NCc3ccco3)cs2)cc1 | – | 12.8% (inactive)
COCCOC(=O)CC1=NC(=O)CS1 | inactive | –
Cc1cc(C(F)F)n2ncc(C(=O)NCc3ccccc3C(F)(F)F)c2n1 | inactive | –
Cc1cc(C)c(Cc2c(C)nc3c(C(=O)NCc4ccco4)cnn3c2C)c(C)c1 | – | 2.73% (inactive)
COc1cc(OC)cc(C(=O)NC(=S)N2CCN(c3ccc(C(F)(F)F)cc3[N+](=O)[O-])CC2)c1 | – | 2.7% (inactive)
CSCCC(NC(N)=O)C(=O)NCc1ccc(Cl)cc1 (centres undefined) | – | 2.7% (inactive)
COc1ccc(N2C(=O)CC(Sc3nc(C)c4c(n3)CCCC4)C2=O)cc1 (centres undefined) | – | 6.08% (inactive)
O=S(=O)(c1ccc(S(=O)(=O)N2CCCC2)cc1)N1CCCCCC1 | inactive | –
CC(C)(C)c1ccc(S(=O)(=O)N2CCCCC2)cc1 | – | 17.3% (inactive)
CC1=C(C(=O)OCCOc2ccccc2)C(c2ccc(C)o2)C2=C(CC(C)(C)CC2=O)N1 (centres undefined) | – | 2.05% (inactive)
CCN(CC)S(=O)(=O)N1CCC(C(=O)NCC2COc3ccccc3O2)CC1 (centres undefined) | inactive | –
N/C(=N\OC(=O)COc1ccc([N+](=O)[O-])cc1)c1cccnc1 | inactive | –
O=C(NCc1cccc(F)c1)C1CCN(S(=O)(=O)Cc2ccccc2)CC1 | inactive | –
O=C(CSc1nnc(Cc2ccc(Cl)cc2)o1)Nc1ccccc1 | inactive | –
CC1CCCC(NC(=O)Cn2cc3c(n2)CCCCC3)C1C (centres undefined) | inactive | –
COCCn1cc(C(=O)NCc2cccs2)c2c3ccccc3n(C)c2c1=O | – | 12.8% (inactive)
Cc1ccc2c(c1)N=C(c1ccc(Cl)cc1)CO2 | – | 11.6% (inactive)
COc1ccc(NC(=O)Nc2cccs2)cc1OC | – | 10.9% (inactive)
CCOC(=O)C1CCCN(c2c(NCCN(CC)c3ccccc3)c(=O)c2=O)C1 (centres undefined) | – | 1.35% (inactive)
CCOC(=O)C1CCCN(C(=O)c2ccc3c(c2)OCO3)C1 (centres undefined) | inactive | –
COc1cc(C(=O)Oc2cccc(Nc3ncnc4ccccc34)c2)cc(OC)c1OC | – | 3.41% (inactive)

SMILES | outcome | inhibition
COc1ccc2c(c1)C1CC(C)(NC(=O)C1C(=O)c1ccccc1)O2 (centres undefined) | – | 2.03% (inactive)
COc1ccc(/C=N/N=C2/NC(=O)C(c3ccccc3)S2)c(OC)c1 (centres undefined) | – | 5.41% (inactive)
COc1cc(/C=N/N=C2/NC(=O)C(c3ccccc3)S2)ccc1O (centres undefined) | inactive | –
Cc1[nH]c2ccccc2c1C(=O)CN1C(=O)NC(C)(c2ccc(Cl)cc2Cl)C1=O (centres undefined) | – | 3.41% (inactive)
CCN(CC(=O)NCc1cccs1)C(=O)c1ccc([N+](=O)[O-])o1 | inactive | –
COc1cccc(NC(=O)CN(C)C(=O)CCCc2nc3ccccc3s2)c1 | – | 1% (inactive)
COc1ccc(-c2cc(C(=O)N(C)CC(=O)Nc3ccccc3Br)c3ccccc3n2)cc1OC | inactive | –
COc1ccc(C(=O)Nc2cccnc2)cc1S(=O)(=O)N1CCOCC1 | – | 6.76% (inactive)
Cc1cc(C)n2nc(C(=O)OCC(=O)N(C)CC(=O)Nc3ccc(F)cc3)nc2n1 | – | 10.7% (inactive)
COc1ccc(OC)c(NC(=O)COC(=O)c2ccc(OC)c(S(=O)(=O)N3CCOCC3)c2)c1 | – | 0.82% (inactive)
CN(CC(=O)Nc1cccc(F)c1)C(=O)c1cc(-c2ccco2)nc2ccccc12 | – | 16.4% (inactive)
CC(=NC1CCCC1)c1c(C)[nH]n(-c2nc3ccccc3s2)c1=O | inactive | –
c1ccc(-c2cc(-c3nnc4n3N=C(c3ccc5ccccc5c3)CS4)[nH]n2)cc1 | – | 2.03% (inactive)
O=[N+]([O-])c1cccc(/C(=N/N=C/c2ccccc2Br)C23CN4CN(CN(C4)C2)C3)c1 | inactive [at 50 µM] | –
COC(=O)c1c(NC(=O)COC(=O)c2ccc(NC(=O)CC#N)cc2)sc2c1CCCCC2 | – | 4.95% (inactive)
O=C(CSc1nc2cc([N+](=O)[O-])ccc2n1-c1ccccc1)NCc1ccc2c(c1)OCO2 | inactive | –
CCCc1ccc(-c2csc(NC(=O)Cc3cccs3)n2)cc1 | inactive | –
COC(=O)C1=C(N)Oc2cc(C)n(Cc3cccnc3)c(=O)c2C1c1cccc(OC)c1OC (centres undefined) | – | 5.41% (inactive)
O=C(OCN1C(=O)c2ccccc2C1=O)C1CCCCC1 | – | 8.87% (inactive)
COc1cc(-c2n[nH]c(=O)o2)cc(OC)c1OC | – | 2.73% (inactive)
COC(=O)/C(=C\Nc1ccccc1)NC(=O)c1ccc(Cl)cc1Cl | – | 0.68% (inactive)
CCOc1ccc2nc(NC(=O)CN3CCN(c4ccccn4)CC3)sc2c1 | – | 4.77% (inactive)
CC1=C(C(=O)OC2CCCCC2)C(c2ccc(C)o2)C2=C(CCCC2=O)N1 (centres undefined) | – | 0.68% (inactive)
CCOc1ccc(N(C(C)C(=O)NC2CCCCCC2)S(C)(=O)=O)cc1 (centres undefined) | – | 2.73% (inactive)
CC(NC(=O)/C(C#N)=C/c1cn[nH]c1-c1ccccc1)c1ccccc1 (centres undefined) | inactive | –
CCCC[C@@H]1CNC(=S)N1CCc1cccc2ccccc12 | inactive | –
Cc1nn(Cc2ccc(F)cc2)c(C)c1NC(=O)c1noc2c1CCc1ccccc1-2 | – | 0.68% (inactive)
